Compounds with a hit are over-represented: about 3.4% of the library has one in this group of screens.
GPR151 activ: activates the human receptor GPR151; Q8TDV0; PathHunter beta-arrestin GPR151 cells, luminescence; activation, % at 11.2 µM; actives 1% (n = 650,000); AID 1508602; in the data active means activation above about 4.9%;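 further: 0% = median of compound wells and 100% = cells with positive control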
TEAD-YAP block: TEAD-YAP interaction inhibition. HEK-TIYL cells, TEAD-Gal4/YAP UAS-luciferase luminescence. inhibition, % at 9.12 µM. actives 1.4% (n = 640,000); in the data active means inhibition above about 32%;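 further: 0% = median of test compound wells and 100% = reference inhibitor wells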
MITF primary: inhibitors of human MITF; actives 0.91% (n = 650,000); O75030; AlphaScreen MITF homodimerization, bead proximity signal; inhibition, % at 2.6 µM; in the data active means inhibition above about 50%;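 further: 0% = vehicle wells with protein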
FBW7 activator: activators of human E3 ligase FBW7 | AlphaScreen FBW7–phospho-cyclin E peptide binding, activator screen | normalized activity (activation), % at 26.1 µM | actives 0.13% (n = 650,000) | AID 1259310; in the data active means normalized activity above about 1.9%;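 further: purified mutant Fbw7 with reduced substrate affinity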
Target sequence (Q969H0 whole entry, looked up): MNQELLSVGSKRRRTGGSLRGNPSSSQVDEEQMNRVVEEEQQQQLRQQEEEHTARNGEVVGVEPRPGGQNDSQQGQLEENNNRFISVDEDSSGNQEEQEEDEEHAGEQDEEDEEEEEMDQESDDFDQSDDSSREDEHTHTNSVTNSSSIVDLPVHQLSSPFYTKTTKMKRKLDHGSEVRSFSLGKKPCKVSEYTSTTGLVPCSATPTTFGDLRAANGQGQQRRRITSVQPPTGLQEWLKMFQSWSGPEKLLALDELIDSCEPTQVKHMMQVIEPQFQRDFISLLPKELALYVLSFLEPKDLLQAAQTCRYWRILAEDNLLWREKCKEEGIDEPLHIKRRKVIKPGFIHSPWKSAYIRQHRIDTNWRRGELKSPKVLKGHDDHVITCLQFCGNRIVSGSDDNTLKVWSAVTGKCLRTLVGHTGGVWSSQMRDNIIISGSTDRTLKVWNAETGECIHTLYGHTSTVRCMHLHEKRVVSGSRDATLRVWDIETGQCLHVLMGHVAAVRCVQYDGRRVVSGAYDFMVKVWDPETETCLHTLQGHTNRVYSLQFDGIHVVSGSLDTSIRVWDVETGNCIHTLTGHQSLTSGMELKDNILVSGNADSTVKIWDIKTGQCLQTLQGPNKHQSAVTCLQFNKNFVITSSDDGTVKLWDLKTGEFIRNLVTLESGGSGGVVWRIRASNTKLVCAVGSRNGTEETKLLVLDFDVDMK
The depositor's hits bear a star.

SMILES	GPR151 activ	TEAD-YAP block	MITF primary	FBW7 activator
Cc1[nH]n(-c2ccccc2)c(=O)c1C(=O)c1cccc(Br)c1	1	59*	12	0
COc1ccccc1CNc1cc(C)ccc1OC	0	-2	62*	0
FC(F)(F)c1ccc(Cn2cnc3c(NCCN4CCOCC4)nc(NCc4ccc5c(c4)OCO5)nc32)cc1	-2	4	7	1
COc1cccc(C(=O)N2CCN(Cc3ccccc3Cl)CC2)c1	-1	-14	40	0
COCCN(C(=S)Nc1cccc(C)c1)C1CCN(C(C)C)CC1	0	-4	-1	0
OCC1CCCCN1Cc1cc(Cl)c2cccnc2c1O (stereo unspecified) (tested in a mixture with another compound)	0	76*	66*	0
COC(=O)c1ccccc1NC(=O)c1ccccc1OC	1	3	6	0
COc1ccc(C)cc1Nc1c2c(nc3ncnn13)CCC2	0	38*	8	0
CCOC(=O)C(=CNc1ccccc1[N+](=O)[O-])C(=O)OCC	0	5	4	0
Cn1cc(-c2ccc3cnc(Nc4ccc(-n5ccnc5)cc4)nc3c2)cn1	-1	72*	7	0
c1ccc(Nc2nccn3c(-c4ccco4)cnc23)cc1	-3	44*	2	0
COc1ccc(C2SCCN2S(=O)(=O)c2ccc(C)c([N+](=O)[O-])c2)cc1Br (stereo unspecified)	0	2	5	0
CCSc1ncc(Cl)c(C(=O)N2CCN(c3ccccc3OC)CC2)n1	1	60*	9	0
Cc1ccccc1N1C(=O)NC(=O)/C(=C\c2ccc(O)c(O)c2)C1=O	0	-5	45	0
Cc1ccc(/C=N/NC(=O)c2nc3nc(C)cc(C)n3n2)cc1	-1	-14	-7	0
NC(=O)c1ccc(-c2nc(NCCc3ccc(O)cc3)c3ncn(-c4ccccc4)c3n2)cc1	-1	66*	-4	0
COc1cccc(OC)c1C(=O)NC(=S)Nc1ccc(Br)cn1	-1	-17	-2	0
Cn1cc(-c2ccc3cnc(Nc4ccc(-n5cnc(N6CCCC(O)C6)n5)cc4)nc3c2)cn1 (stereo unspecified)	-3	90*	2	0
Nc1c(C(F)(F)F)cc(C(F)(F)F)cc1C(F)(F)F	-2	-4	-1	0
Oc1cccc(-c2nc3ccccc3[nH]2)c1	-6	47*	-2	0
CN1CCN(Cc2cc(CSc3ccccc3)c3cccnc3c2O)CC1	0	81*	65*	-2
O=[N+]([O-])c1ccc(/C=C/c2nc3ccccc3[nH]2)cc1	-8	74*	-2	0
COc1ccc(CC(=O)n2nc(N)c3cc4ccc(OC)cc4nc32)cc1	1	41*	7	0
Cc1cc(OCC(=O)Nc2ccncc2)cc(C)c1Br	-1	33*	-5	0
CC(C)OCCNCc1c(C(=O)N(C)C)nc2ccc(Cl)cn12	-2	2	22	0
SMILES	GPR151 activ	TEAD-YAP block	MITF primary	FBW7 activator
Cc1cccc(N(C)c2ccnc3c(-c4cccc(N)c4)cnn23)c1	1	-4	17	0
CC(=O)Nc1ccc2nc(NC(=O)C3CCCCC3)sc2c1	1	1	13	0
O=C(O)c1cc2c3c(c1)C1CC=CC1C(c1ccc(Br)cc1)N3CC1CC=CC21 (stereo unspecified)	-1	-6	72*	0
CCC(Sc1ccc2nnc(-c3ccccn3)n2n1)C(=O)OC (stereo unspecified)	2	-14	15	7.2*
CCN(CC)S(=O)(=O)c1cc(C(=O)Oc2cccc(NC(=O)c3ccc([N+](=O)[O-])cc3)c2)ccc1C	-1	36*	6	0
O=C(COc1ccc(Br)cc1Cl)Nc1ncn[nH]1	-1	46*	-6	0
CC(C)N1CCNC(=O)C1CC(=O)NCc1ccc2c(c1)OCO2 (stereo unspecified)	0	11	4	0
Cc1cccc(-c2c(C#N)cnc3cc(C)nn23)c1	0	33*	-7	0
CC(=O)c1cccc(-c2ccc(/C=C3\C(=O)NC(=O)C(C#N)=C3C)o2)c1	0	3	19	0
Cc1nn2c(=O)/c(=C/c3ccco3)sc2nc1=O	0	4	77*	0
Cc1ncn(-c2ccc(Nc3ncc4cccc(-c5cnn(CC6CC6)c5)c4n3)cc2)n1	0	49*	11	0
CCCc1cc(=O)[nH]c2nnc(SCC(=O)N3CCCCC3)n12	-1	4	-2	0
O=c1cc(-c2ccccc2O)oc2cc(O)ccc12	-2	23	-2	0
Cc1ccccc1-c1ccc(N2CCN(S(C)(=O)=O)CC2)nn1	-9	45*	-10	0
N#Cc1ccc(NC(=O)COC(=O)c2ccc(Cl)nc2)cc1	0	11	-13	0
COC(=O)c1cn(NC(=O)COc2cccc(C)c2)c(=O)c2ccccc12	-1	10	-12	0
COc1ccc(Cl)cc1C(=O)OCC(=O)c1c[nH]c2ccccc12	0	2	3	0
c1ccc2c(Nc3nc(Nc4ccc(N5CCOCC5)cc4)c4[nH]cnc4n3)nccc2c1	-1	38*	14	0
O=C(Nc1ncc([N+](=O)[O-])s1)c1ccc(Br)cc1F	-12	85*	-5	0
Oc1ccccc1/C=N/N1CCN(Cc2ccc(Cl)cc2)CC1	4	2	0	0
COc1cc2c(cc1OC)C(COc1ccccc1OC)N(C(=O)C1CC1)CC2 (stereo unspecified)	0	-3	5	0
NC(=O)c1ccccc1NC(=O)c1ccc(Cn2nnc3ccccc32)cc1	0	56*	4	0
N[C@H](Cc1cccc(F)c1)c1nc2ccc(-c3cn[nH]c3)cc2[nH]1	0	-6	10	-1
N/C(=N\O)c1ccc(Oc2ccc(Oc3ccc(/C(N)=N/O)cc3)cc2)cc1	0	84*	3	2
Cc1ccc(S(=O)(=O)N(C)c2ccc(C(=O)N3CCCCC3)cc2)cc1	1	13	4	0
SMILES	GPR151 activ	TEAD-YAP block	MITF primary	FBW7 activator
C=CCn1c2ccccc2n2cc(-c3ccccc3)nc12	-2	-12	10	1
Nc1nnc(SCC(=O)N2N=C(c3ccc4ccccc4c3)CC2c2ccccc2)s1 (stereo unspecified)	-2	51*	0	0
CC(C)C(=O)NC(c1ccc([N+](=O)[O-])cc1)c1ccc2cccnc2c1O (stereo unspecified)	-2	81*	35	-1
CC(=O)NC(=S)Nc1sc2c(c1C#N)CCCCC2	-2	66*	1	0
CCN(C(=O)CCc1nc(-c2ccccc2F)no1)c1cccc(Cl)c1	3	3	8	0
CCCn1ccc2c(OCC(=O)Nc3ccc(OC)c(OC)c3)cccc2c1=O	0	38*	15	0
COc1cc(NC(=O)c2ccc(N3CC4CC(C3)c3cccc(=O)n3C4)c(NC(=O)c3ccc(Br)o3)c2)cc(OC)c1OC (stereo unspecified)	4	-1	0	0
Clc1ccc2nc(C3CCN(Cc4nnnn4C4CCCC4)CC3)[nH]c2c1	-1	37*	3	0
O=C(CN(CCc1ccccc1)S(=O)(=O)c1ccccc1)Nc1ccccc1Cl	1	3	15	0
